# TGFb inhibitor = inhibitors of TGF-b signaling | Potency, µM (titrated, usually from 46.1 µM), for the others: at the highest dose activity, negative = inhibition, usual class: inhibitors | 410,000 tested, 1.2% active | HepG2 CAGA-GFP TGF-b/SMAD3 reporter, GFP fluorescence, 18 h; TGF-beta stimulated, 500 pg/mL final | AID 588855; note: % is set by controls: 0 for no effect and ±100 for the full control effect; nearly all actives have a fitted effect of over 65% in size
#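 Per well, imaged GFP fluorescence of HEPG2 CAGA-GFP cells gives the signal; cells get compound, then TGF-beta (500 pg/mL final), 18 h at 37 degrees C; %Activity versus -TGF-beta and +DMSO controls.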
# S2 tox = cell viability loss in ATXN counter-screen. S2 cells (HEK-293 line with an ATXN2-luciferase reporter) viability, CellTiter-Fluor protease fluorescence, 24 h. Potency, µM (titrated, usually from 56.7 µM), actives largely listed as cytotoxic. 400,000 tested, 0.49% active; note: nearly all actives have a fitted effect of over 40% in size
# HepG2 viability = HepG2 cytotoxicity, counter-screen for TGF-b inhibitors; HepG2 CAGA-GFP viability, ATP luminescence, 18 h; 410,000 tested, 0.76% active; AID 588856; Potency, µM (doses to about 46.1 µM), inactives show top-dose activity change, negative = cytotoxicity, most hits filed as cytotoxic
#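 CellTiter-Glo luminescence gave cytotoxicity after 18 hours at 37 degrees C. The cells were HepG2 CAGA-GFP in 1% FBS DMEM, stimulated with 500 pg/mL TGF-beta after compound addition. %Activity was normalised to no-cell wells (complete cell-killing) and DMSO (no toxicity), and curves were fitted and classified.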
# Nrf2 inh = inhibitors of Nrf2 signaling; A549 ARE-Fluc reporter, luciferase luminescence, 18-24 h; Potency, µM (top dose mostly 46 µM), for inactives: top-dose activity change, negative = inhibition, most hits filed as inhibitors; 360,000 tested, 2.1% active; AID 504444; note: % is set by controls: 0 for no effect and ±100 for the full control effect; nearly all actives have a fitted effect of over 60% in size
#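 A549 ARE_Fluc cells (5000/well, 5% FBS OPTI-MEM) pre-incubated 2 h, then treated with compounds 18-24 h at 37C/5% CO2 in concentration-response. CellTiter-Fluor viability read first; BugLite luciferase luminescence after 15 min at room temperature gives Nrf2 activity.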
# A549 tox = kills or reduces viability of A549 cells in Nrf2 counter-screen | Potency, µM (highest dose often 46 µM), for the others: at the top dose activity change, negative = cytotoxicity, actives largely listed as inhibitors | A549 ARE-Fluc cells, CellTiter-Fluor viability, 18-24 h | 390,000 tested, 0.16% active | AID 504648; note: % is set by controls: 0 for no effect and ±100 for the full control effect
#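 Cytotoxicity counterscreen: CellTiter-Fluor fluorescence was measured in A549 ARE_Fluc cells after 18-24 h of compound exposure in a concentration series. The subsequent BugLite luminescent read reports ARE-luciferase activity.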
# ATXN2 expr inh = inhibitors of ATXN2 expression; HEK-293 ATXN2-luciferase reporter, luminescence, 24 h; AID 1745845; Potency, µM (highest dose often 57 µM), without a hit: at the top dose activity change, negative = inhibition, hits mostly inhibitors; 360,000 tested, 0.72% active; note: % is set by controls: 0 for no effect and ±100 for the full control effect; nearly all actives have a fitted effect of over 55% in size
#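 ATXN2-luciferase reporter cells (luciferase flanked by upstream and downstream ATXN2 gene portions) were treated 24 h at 37 °C with compounds at up to 57 uM. SteadyGlo luminescence gave expression; GF-AFC fluorescence gave viability.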
# Active calls of the source: *; i = inactive; ? = inconclusive; . = not tested or not shown; ! = repeats disagree; [ ] = another dose, or the depositor's remark. An excerpt weighted towards active compounds, which were near 3.8% of everything screened. Calls come from the whole dose curve; as a rule, active = well fitted curve in the direction sought with a large enough effect; inconclusive = small, poorly fitted or top-dose-only effect, or another doubt; inactive = no such curve, though single readings can be large; an effect the other way counts as inactive or inconclusive. Potency is the fitted concentration of half-maximal effect.
SMILES,TGFb inhibitor,S2 tox,HepG2 viability,Nrf2 inh,A549 tox,ATXN2 expr inh
CCC(C)NC(=O)Nc1ccc(Br)cc1 (centres undefined),-15%,i,-15%,?,6%,1%
O=c1c2ccccc2cnn1-c1nc2ccccc2[nH]1,-22%,i,2µM*,?,-1%,0.56µM*
CCOc1ccc(/C=C/C(=O)c2cc(Br)ccc(=O)c2O)cc1,7.9µM*,.,-55%,16µM*,-29%,-14%
CCOC(=O)c1cnc2ccccc2c1NCCc1ccc(OC)c(OC)c1,?,?,-47%,?,-14%,?
C[n+]1c2cc(N)ccc2cc2ccc(N)cc21 (tested in a mixture with another compound),.,.,.,.,.,3.2µM*
O=C(CNC(=O)c1cccc(F)c1)N/N=C/c1cc(Br)ccc1OC(=O)/C=C/c1ccco1,?,i,-26%,3%,1%,28µM*
CCc1nc2c(OCc3ccc(Cl)cc3)cccn2c1N(C)C(=O)c1ccc2c(c1)OCO2,5%,?,-29%,.,.,-24%
O=C(c1ccccc1)N1CCOC(O)(c2ccccc2)C1c1ccccc1 (centres undefined),3%,i,2%,?,12%,-6%
C=CC[C@]12C=C(OC)C(=O)C=C1O[C@@H](c1ccc3c(c1)OCO3)[C@H]2C,22%,i,-1%,-6%,3%,-2%
CC(=O)OCC(=O)[C@@]12OC(C)(C)O[C@H]1C[C@H]1[C@@H]3C[C@H](F)C4=CC(=O)C=C[C@]4(C)[C@@]3(F)[C@@H](O)C[C@@]12C,.,.,.,.,.,-17%
COC(=O)N/N=C/c1cn(Cc2ccc(F)cc2)c2ccccc12,5µM*,i,-53%,?,-1%,-21%
Cc1ccc2nc(-c3cccc(SC4CCCCC4)c3)c(NCc3ccccc3)n2c1,?,?,-34%,?,-21%,?
CC(C)(C)c1ccc(Oc2ccc(NC(=O)c3cccs3)cn2)cc1,?,?,-48%,16µM*,-17%,-21%
CC(=O)c1cccc(Nc2nc(-c3ccccc3)nc3ccccc23)c1,-4%,.,3%,?,-8%,-9%
CCc1ccccc1NC(=O)CSc1ncc2c(n1)-c1ccccc1N(Cc1ccc(C)cc1)S2(=O)=O,-5%,i,-13%,16%,-12%,10%
Nc1nc(-c2cccc(NS(=O)(=O)c3ccccc3)c2)cs1,-5%,i,-21%,?,-2%,13%
O=C(CC1NCCNC1=O)Nc1ccc(F)c(Cl)c1 (centres undefined),?,i,-28%,-3%,-8%,15%
CCCC(=O)Nc1nnc(SCc2cc(=O)n3cccc(C)c3n2)s1,-3%,.,9%,.,0%,.
COc1ccc(NC(=O)Cn2c(=O)n(-c3cccc(C)c3)c(=O)c3c2c2cc(C)ccc2n3C)cc1Cl,-17%,i,-18%,-10%[9.27 µM],0%,0%
O=S(=O)(c1ccc2ccccc2c1)N1CCN(C(=S)Nc2ccccc2F)CC1,?,i,-15%,15µM*,-1%,-13%
CCC/C=C/c1ccc(CN2C(CC(C)C)C(=O)N(Cc3cn(Cc4ccco4)nn3)CCS2(=O)=O)cc1 (centres undefined),16µM*,?,-88%,.,.,?
CC1(C)CC(=O)C(N=Nc2cccc([N+](=O)[O-])c2)=C(O)C1,3%,i,-8%,-11%,-12%,1%
Cc1cccc(C)c1N(CC(=O)N1CCCC1)S(C)(=O)=O,8%,?,7%,0%,-3%,-14%
Cc1ccc(-c2cc3c(nn2)-c2ccccc2C3=O)cc1,?,i,-39%,?,1%,3.5µM*
O=C(Nc1ccc2c(c1)OCO2)c1ccc2sc([C@H]3C[C@H](O)[C@@H](CO)O3)nc2c1,10%,i,3%,.,.,16%
SMILES,TGFb inhibitor,S2 tox,HepG2 viability,Nrf2 inh,A549 tox,ATXN2 expr inh
O=C1c2ccccc2-c2cccnc21,-8%,i,-8%,1%,3%,-6%
CC1CC(C)CN(CCCNC(=O)c2cc3c(s2)-c2ccccc2OC3)C1 (centres undefined),?,?,-82%,16%,-15%,25µM*
CC(C)c1ccc(NS(=O)(=O)c2ccc3[nH]cc(C(=O)NC4CCCCC4)c(=O)c3c2)cc1,?,.,-109%,-19%,10%,.
COc1ccccc1NC(=O)c1nc(SCc2ccc(F)cc2)ncc1Cl,-1%,.,-16%,6%,2%,.
CCn1c(SCC(=O)Nc2ccc(OCc3ccccc3)cc2)nnc1-c1ccco1,-11%,i,-15%,15µM*,?,-4%
Cc1ccc(-n2nc3c(=O)n(C(C)C(=O)NCc4ccccc4C)nc(C)c3c2C)cc1 (centres undefined),?,.,-32%,5.2µM*,-9%,.
O=C1C(Cl)=C(NCc2ccco2)C(=O)c2ccccc21,11µM*,?,-109%,-20%,-11%,-13%
C[C@H](CO)N1C[C@H](C)[C@@H](CN(C)S(C)(=O)=O)Oc2ccc(NC(=O)Nc3ccc(C(F)(F)F)cc3)cc2C1=O,-15%,i,-26%,16%,3%,-9%
O=C(Cc1ccccc1)N(Cc1cccnc1)c1nc2c(F)cccc2s1,1.6µM*,.,-35%,.,-14%,.
Cc1cccc(-c2nnc(SCCC(=O)O)o2)c1,-5%,i,-6%,1.5µM*,2%,1.4µM*
COc1ccc(OC)c2c1C(=O)c1ccccc1C2=O,43%,i,-1%,-24%,-14%,1%
CCn1c(SCC(=O)Nc2cccc(OC)c2)nnc1-c1ccc(Cl)cc1,?,i,-8%,26µM*,-12%,-25%
COc1ccc(-c2cc(C3CCN(Cc4cccc(C(F)(F)F)c4)CC3)[nH]n2)cc1,?,i,13µM*,?,?,?
O=C(O)c1cc([N+](=O)[O-])c(Sc2nc3ccccc3[nH]2)c([N+](=O)[O-])c1,2%,?,16%,-26%,-14%,.
Cc1cccc(-c2noc(CCCC(=O)NC3CCCC3)n2)c1,8%,i,7%,9.2µM*,2%,-27%
O=C(CSc1ccc(Cl)cc1)N1CCN(c2ncc(C(F)(F)F)cc2Cl)CC1,17%,i,-4%,21µM*,-15%,-13%
